Screening results deposited in PubChem by National Center for Advancing Translational Sciences (NCATS).
This is a sample that favours compounds with a hit; in the whole collection about 0.92% have one here.
L3MBTL1 block: blocks human L3MBTL1; Q9Y468; AlphaScreen L3MBTL1–H3K9me1 peptide binding; Potency, µM (top dose mostly 57.1 µM), for the others: at the top dose activity, negative = inhibition, actives largely listed as inhibitors; actives 0.66% (n = 230,000); AID 485360; further: on the % scale 0 is the no-effect control and ±100 the full control effect; nearly all actives have a fitted effect of over 60% in size
Target sequence (Q9Y468 whole entry, looked up): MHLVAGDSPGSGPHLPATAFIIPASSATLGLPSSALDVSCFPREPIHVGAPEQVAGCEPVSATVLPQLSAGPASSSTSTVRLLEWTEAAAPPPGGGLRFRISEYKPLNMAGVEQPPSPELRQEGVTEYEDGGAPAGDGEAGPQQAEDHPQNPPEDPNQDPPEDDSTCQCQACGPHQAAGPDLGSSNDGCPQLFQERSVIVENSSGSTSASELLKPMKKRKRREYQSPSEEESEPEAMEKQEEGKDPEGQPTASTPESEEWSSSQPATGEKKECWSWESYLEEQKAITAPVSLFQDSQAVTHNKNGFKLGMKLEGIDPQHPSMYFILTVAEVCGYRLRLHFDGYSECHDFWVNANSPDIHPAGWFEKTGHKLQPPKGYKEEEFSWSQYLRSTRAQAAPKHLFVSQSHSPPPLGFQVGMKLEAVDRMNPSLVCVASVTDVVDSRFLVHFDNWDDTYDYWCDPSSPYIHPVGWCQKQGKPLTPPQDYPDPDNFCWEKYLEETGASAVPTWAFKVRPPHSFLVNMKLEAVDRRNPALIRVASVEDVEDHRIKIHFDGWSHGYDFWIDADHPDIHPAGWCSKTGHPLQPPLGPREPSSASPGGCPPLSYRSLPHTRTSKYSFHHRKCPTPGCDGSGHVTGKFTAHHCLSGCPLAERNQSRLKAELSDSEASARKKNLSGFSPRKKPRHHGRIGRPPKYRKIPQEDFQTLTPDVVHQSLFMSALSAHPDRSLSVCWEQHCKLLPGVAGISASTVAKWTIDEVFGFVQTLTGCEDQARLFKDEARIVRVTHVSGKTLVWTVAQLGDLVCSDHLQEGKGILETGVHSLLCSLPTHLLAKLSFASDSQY
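L3MBTL1 50 nM + b-AHA-H3(1-15)K9me1 75 nM, 30 min RT; compound added, 30 min RT; streptavidin donor/Ni-chelate acceptor beads 10 ug/mL each final, 30 min RT dark; AlphaScreen read.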
APE1 inh: inhibitors of human APE1 endonuclease | P27695 | recombinant APE1, TAMRA/BHQ-2 abasic DNA cleavage fluorescence | Potency, µM (highest dose often 65.8 µM), for inactives: at the top dose activity change, negative = inhibition, usual class: inhibitors | actives 0.35% (n = 350,000);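 further: plate controls were vehicle for no effect and reference inhibitor for full effect; nearly all actives have a fitted effect of over 55% in size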
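Incision of a quenched TAMRA/BHQ-2 THF abasic-site duplex (50 nM) by 0.75 nM APE1, after 15 min compound preincubation, measured as fluorescence increase over three 60 s reads. Values normalized to buffer, DMSO and NSC13755 control wells.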
RECQ1 inh: RECQ1 (human) helicase inhibition | RECQ1 DNA unwinding, red fluorescence kinetic read | actives 0.54% (n = 240,000) | Potency, µM (titrated, usually from 57.3 µM), for inactives: top-dose activity, negative = inhibition, actives largely listed as inhibitors | P46063 | AID 2549;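 further: plate controls were vehicle for no effect and no enzyme for full effect; nearly all actives have a fitted effect of over 30% in size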
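50 nM RECQ1T1 preincubated 15 min with compound in Tris pH 8.0 buffer with MgCl2, DTT, Tween-20 and 2.5 ug/ml poly(dI-dC); started with 200 nM TAMRA/BHQ-2 forked duplex and 2 mM ATP. Unwinding read as fluorescence (525/598 nm), two reads 2 h apart.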
WRN helicase inh-1: WRN helicase (human) inhibition; actives 0.46% (n = 360,000); Q14191; Potency, µM (doses to about 114 µM), for inactives: top-dose activity change, negative = inhibition, most hits filed as inhibitors; WRN helicase unwinding, fluorescent forked duplex, kinetic; further: on the % scale 0 is the no-effect control and ±100 the full control effect; nearly all actives have a fitted effect of over 55% in size
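Primary qHTS, 1536-well format. 20 nM WRN + compound, 15 min RT; start with 100 nM forked fluorophore/quencher duplex, 2 mM ATP (final); kinetic read ex 525/em 598 nm.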
BLM helicase inh-1: Bloom syndrome helicase (human) inhibition; AID 2528; recombinant BLM DNA unwinding, fluorescence dequenching; Potency, µM (doses to about 56.1 µM), for the others: at the top dose activity change, negative = inhibition, usual class: inhibitors; P54132; actives 0.2% (n = 350,000);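 further: plate controls were vehicle for no effect and no enzyme for full effect; nearly all actives have a fitted effect of over 35% in size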
WRN helicase inh-2: WRN helicase inhibition, cherry-pick retest | shares compounds with WRN helicase inh-1 | WRN helicase DNA unwinding, fluorescence kinetic | actives 63% (n = 610) | Potency, µM (doses to about 57.1 µM), inactives show at the highest dose activity, negative = inhibition, actives largely listed as inhibitors; further: nearly all actives have a fitted effect of over 65% in size
TO DNA binding: binds DNA, flagged in WRN inhibitor counterscreen; shares compounds with WRN helicase inh-1; thiazole orange DNA binding displacement, fluorescence; Potency, µM (top dose mostly 57.1 µM), without a hit: at the highest dose activity change, negative = inhibition, hits mostly inhibitors; actives 10% (n = 610);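 further: drop in dye fluorescence marks compound binding to DNA; on the % scale 0 is the no-effect control and ±100 the full control effect; nearly all actives have a fitted effect of over 60% in size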
BLM helicase inh-2: BLM helicase inhibition, WRN selectivity check. shares compounds with WRN helicase inh-1. Recombinant BLM helicase DNA unwinding, red fluorescence. Potency, µM (highest dose often 57.1 µM), for the others: at the highest dose activity change, negative = inhibition, usual class: inhibitors. actives 60% (n = 610). AID 720503; further: nearly all actives have a fitted effect of over 60% in size
An asterisk follows results filed as active; [ ] = remark or other dose. The call rests on the fitted dose curve; in most records, active means well fitted curve in the direction sought with a large enough effect; inconclusive means small, poorly fitted or top-dose-only effect, or another doubt; inactive means no such curve, though single readings can be large; an effect the other way counts as inactive or inconclusive. Potency means the concentration at half of the fitted maximal effect.

How did Brc1ccc(-c2nc3ccccn3c2Nc2ccc3c(c2)OCCO3)o1 do in these assays?
BLM helicase inh-1: -4%

What do the screens show for `COc1ccc(/C=N/NC(=O)c2ccccc2OC)cc1COc1ccccc1[N+](=O)[O-]`?
APE1 inh: 2%; WRN helicase inh-1: inconclusive; BLM helicase inh-1: inconclusive; WRN helicase inh-2: inconclusive; TO DNA binding: -5%; BLM helicase inh-2: -20%

What do the screens show for `CC(C)COC(=O)c1ccc2c(c1O)C(=O)c1ccccc1C2=O`?
APE1 inh: -1%; RECQ1 inh: -8%; WRN helicase inh-1: 19µM*; BLM helicase inh-1: -10%; WRN helicase inh-2: inconclusive; TO DNA binding: -5%; BLM helicase inh-2: inconclusive

Results for Nc1ccc(S(=O)(=O)c2cc(O)c3ccccc3c2O)cc1 ?
WRN helicase inh-1: 28µM*; WRN helicase inh-2: 24µM*; TO DNA binding: 24µM*; BLM helicase inh-2: 22µM*

How did O=C(O)c1[nH]c2ccccc2c1C(c1cc(Cl)cc([N+](=O)[O-])c1O)c1c(C(=O)O)[nH]c2ccccc12 do in these assays?
L3MBTL1 block: -27%; APE1 inh: -2%; WRN helicase inh-1: 45µM*; BLM helicase inh-1: -5%; WRN helicase inh-2: 22µM*; TO DNA binding: -11%; BLM helicase inh-2: inconclusive

What do the screens show for `COC(=O)C1=C2N(Cc3ccccc3)C(C)=C(C(=O)OC)C(c3ccccc3)N2C(=O)[C@](O)(C(=O)OC)C1` (stereo partly specified)?
APE1 inh: 15%[12.4 µM]; RECQ1 inh: inactive[11.5 µM]; BLM helicase inh-1: 1%[12.4 µM]

How did O=C(O)COc1ccccc1/C=N/NC(=O)c1cc(-c2ccc(Cl)cc2)nc2ccccc12 do in these assays?
APE1 inh: -4%; RECQ1 inh: inactive; WRN helicase inh-1: inconclusive; BLM helicase inh-1: -9%; WRN helicase inh-2: inconclusive; TO DNA binding: inconclusive; BLM helicase inh-2: 27µM*

Results for Cc1c(Br)c(=O)oc2c(Br)c(O)c(O)cc12 ?
L3MBTL1 block: 3.5µM*; APE1 inh: 3%; RECQ1 inh: inactive; WRN helicase inh-1: 16µM*; BLM helicase inh-1: 7.9µM*; WRN helicase inh-2: 3.8µM*; TO DNA binding: inconclusive; BLM helicase inh-2: 3.4µM*

What do the screens show for `CCOc1ccc(OCC)c(Nc2nc3ccc(Cl)cc3n3cnnc23)c1`?
BLM helicase inh-1: -2%

How did CC1(c2ccccc2)OC(C(=O)O)=CC1=O (stereo unspecified) do in these assays?
APE1 inh: 4%

What do the screens show for `CC(C)(C)OC(=O)C[C@H]1C/C=C\C[C@H](CC(=O)N[C@H](CO)Cc2ccccc2)C(=O)N[C@H](C(C)(C)C)COC1=O`?
L3MBTL1 block: -4%; APE1 inh: -6%; WRN helicase inh-1: 4%

Results for Nc1ccc2nc(-c3cccc(-c4nc5ccc(N)cc5[nH]4)n3)[nH]c2c1 ?
APE1 inh: -90%; WRN helicase inh-1: 20µM*; BLM helicase inh-1: 14µM*; WRN helicase inh-2: 5.4µM*; TO DNA binding: 17µM*; BLM helicase inh-2: 4.8µM*

What do the screens show for `COc1cccc2c1C(=O)c1c(O)c3c(c(O)c1C2=O)CC(O)(C(C)=O)CC3OC1CC(N(C)C)C(O)C(C)O1` (stereo unspecified)?
WRN helicase inh-1: 18µM*; WRN helicase inh-2: 24µM*; TO DNA binding: 240%; BLM helicase inh-2: 24µM*

How did COCCn1c(=O)sc2ccccc2c1=O do in these assays?
L3MBTL1 block: -18%; APE1 inh: 14%; RECQ1 inh: 0%; WRN helicase inh-1: inconclusive; BLM helicase inh-1: 0%; WRN helicase inh-2: 6%; TO DNA binding: -4%; BLM helicase inh-2: -11%

What do the screens show for `Cc1cccc(-n2nnnc2S(C)(=O)=O)c1`?
BLM helicase inh-1: -4%

How did Cc1ccc(NCc2ccc(O)c3ncccc23)cc1C do in these assays?
L3MBTL1 block: -19%; APE1 inh: 21%; RECQ1 inh: -7%; WRN helicase inh-1: 5%; BLM helicase inh-1: -1%

Results for O=C(CSc1nnc2ccc3ccccc3n12)Nc1ccccc1Cl ?
BLM helicase inh-1: 3%

What do the screens show for `CCOC(=O)N1CCc2c(sc3c2c(=O)n(-c2ccc(CC)cc2)c(=O)n3CC(=O)c2ccc(F)cc2)C1`?
BLM helicase inh-1: -7%

What do the screens show for `O=C(O)c1ccc(-n2cccc2/C=C2/SC(=O)N(CC(=O)N3CCCC3)C2=O)cc1`?
APE1 inh: 3.4µM*; WRN helicase inh-1: 20µM*; BLM helicase inh-1: -6%; WRN helicase inh-2: 6.8µM*; TO DNA binding: 6%; BLM helicase inh-2: 3µM*

How did N#CNC(=O)c1ccc(-n2cccc2/C=C2\NC(=O)N(CC(=O)Nc3cccc(F)c3)C2=O)cc1 do in these assays?
WRN helicase inh-2: 11µM*; TO DNA binding: 9.6µM*; BLM helicase inh-2: 4.8µM*

What do the screens show for `CCOC(=O)c1nn(-c2ccccc2C)c(=O)c2c(N)scc12`?
L3MBTL1 block: 0%; APE1 inh: -6%; RECQ1 inh: -2%; WRN helicase inh-1: inconclusive; BLM helicase inh-1: -8%; WRN helicase inh-2: inconclusive; TO DNA binding: 35%; BLM helicase inh-2: inconclusive

What do the screens show for `Fc1ccc(C(c2nnc(-c3ccccc3)o2)N2CCN(c3ccccc3)CC2)c(Cl)c1` (stereo unspecified)?
BLM helicase inh-1: -7%

Results for COc1ccccc1OCCSc1nc(-c2ccc(C(C)(C)C)cc2)nc2cc(=O)[nH]n12 ?
BLM helicase inh-1: -7%; WRN helicase inh-2: inconclusive; TO DNA binding: inconclusive; BLM helicase inh-2: 27µM*

How did COc1ccc2nc3cc(Cl)ccc3c(Nc3ccc(O)c(CN4CCN(C)CC4)c3)c2c1 do in these assays?
WRN helicase inh-1: 18µM*; WRN helicase inh-2: 6.1µM*; TO DNA binding: 11µM*; BLM helicase inh-2: 22µM*
